HCV inh: qHTS Assay for Inhibitors of Hepatitis C Virus (HCV). Huh7.5.1 HCVcc-Cre infection, luciferase reporter, 44 h. actives 3.4% (n = 340,000). Potency, µM (top dose mostly 41.8 µM), for the others: at the highest dose activity change, negative = inhibition, actives largely listed as inhibitors; active = well fitted inhibition curve with a large enough effect; inconclusive = small, poorly fitted or top-dose-only effect, or another doubt; inactive = no such curve, though single readings can be large or run the other way; also: potency is read from the fitted curve at half-maximal effect
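Compounds are dispensed onto cells plated 4 h earlier at 1,000 per well, with HCVcc-Cre virus (about 0.5 moi) added next. Following 44 h of culture, luminescent signal is measured for 15 sec after 15 min with substrate at room temperature.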
HCMV inh: qHTS Assay for inhibitors of the human cytomegalovirus (HCMV). HFF cells, HCMV-luciferase reporter, 72 h; hits give low values. activity change, negative = inhibition, % at 57.5 µM. actives 4.5% (n = 410,000). AID 1259415, 2018; in the data active = activity change below about -60%; inconclusive = no clear call, values can overlap the other calls; inactive = above about -39%
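HFF cells seeded 16 h at 37C, treated with compounds, infected with luciferase-reporter HCMV at MOI 1 PFU/cell; luciferase read at 72 h post infection, normalized to buffer-only and Salinomycin controls.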
FMDV inh: High Throughput Screening for Foot and Mouth Disease Virus Antivirals | AID 1159524, 2015 | Potency, µM (top dose mostly 57.9 µM), for inactives: at the highest dose activity change, negative = inhibition, most hits filed as inhibitors | FMDV antiviral cell-based qHTS | actives 1.2% (n = 410,000); calls by dose curve; tested in HEK293T cells; also: read-out not given here; potency is read from the fitted curve at half-maximal effect; nearly all actives have a fitted effect of over 45% in size
Marburg entry inh: qHTS for inhibitors of binding or entry into cells for Marburg Virus | Marburg virus pseudotyped entry inhibition, cell reporter | Potency, µM (highest dose often 37.8 µM), for inactives: at the highest dose activity change, negative = inhibition, usual class: inhibitors | actives 1.8% (n = 300,000) | AID 540276, 2011; calls by dose curve; tested in HEK293 cells; also: potency is read from the fitted curve at half-maximal effect
LASV entry inh: qHTS for Inhibitors of binding or entry into cells for Lassa Virus; Lassa virus pseudotype entry inhibition, cell reporter; Potency, µM (titrated, usually from 37.9 µM), for inactives: at the top dose activity change, negative = inhibition, actives largely listed as inhibitors; actives 1.2% (n = 300,000); AID 540256, 2011; calls by dose curve; tested in HEK293 cells; also: potency is read from the fitted curve at half-maximal effect; nearly all actives have a fitted effect of over 50% in size
* marks the source's active call; other numbers are inactive results; ? = inconclusive; . = no result shown; [ ] = dose if it differs, or a comment. Compounds with a hit are over-represented: about 7.9% of the library has one in this group of screens. % is scaled to controls: 0 for no effect and ±100 for the full control effect.

SMILES	HCV inh	HCMV inh	FMDV inh	Marburg entry inh	LASV entry inh
NC[C@H]1O[C@@H](n2ccc(N)nc2=O)[C@H](O)[C@@H]1O	.	-87*	-13%	.	.
Cc1ccc(-c2onc(C)c2C)cc1S(=O)(=O)NC1CCC(C)CC1 (centres undefined)	.	-67*	19%	.	20%[46.1 µM]
CN1CCN(C(c2cccc(Br)c2)c2sc3nc(-c4ccco4)nn3c2O)CC1 (centres undefined)	.	-10	-1%	.	0%[46.1 µM]
O=C(N/N=C/c1ccco1)C1CC1	-3%	-23	-16%	14%	19%
CCN1CCN(Cc2ccc(NC(=O)c3cc(NC(=O)c4nccnc4N)cc(OC)c3)cc2C(F)(F)F)CC1	-20%[8.37 µM]	-1	-10%	.	.
C1=C(c2c[nH]c3ccccc23)CCN(Cc2ccccc2)C1	?	-97*	-11%	.	.
COc1cccc(CNCc2ccccn2)c1OC	-7%	-61*	.	-1%	-1%
NC(=O)c1nsc(C(=O)N(c2ccccc2)C(C(=O)NCc2ccc(F)cc2)c2ccc(O)cc2)c1N (centres undefined)	?	-24	-10%	?	2.2µM*
COc1ccccc1NC(=S)NC(=O)c1ccc(-c2ccc(Cl)cc2)o1	?	-63*	.	-15%	-22%
O=C(c1ccc2c(=O)n(-c3ccccc3)c(=S)[nH]c2c1)N1CCN(c2ccccc2)CC1	11µM*	18	?	.	.
CCc1cccc(NC(=O)c2cc(S(=O)(=O)N3CCCCCC3)cn2C)c1	.	11	-25%	.	6%[46.1 µM]
O=C(Nc1ccc(Br)cc1)c1ccc(Cl)c(S(=O)(=O)N2CCCCCC2)c1	.	-32	28µM*	.	?
COc1ccc(/C=C/C(=O)c2ccccc2)c(OC)c1	-17%	-11	11%	?	?
Nc1nnc(P(c2ccccc2)c2ccccc2)s1	8%	-64*	-14%	.	.
CC(C)OC(=O)c1c(NC(=O)C2c3ccccc3Oc3ccccc32)sc2c1CCCC2	.	-8	-1%	-25%[46.1 µM]	5%[46.1 µM]
CC(=O)c1cccc(Nc2cc(C)nc3ccc(C)cc23)c1	?	-8	-23%	?	-6%
CN(C)S(=O)(=O)c1cccc(C(=O)OCC(=O)Nc2sccc2C(N)=O)c1	?	35	14µM*	?	-6%
COc1ccc(C)c2sc(NC(=O)c3ccc(S(=O)(=O)N4CCCCC4)cc3)nc12	.	-8	-13%	.	-11%[46.1 µM]
Cc1ccc(C)c(NC(=O)C2CCN(c3nn4c(=O)cc(C)nc4s3)CC2)c1	.	1	-17%	?	?
CCOc1c(OC(C)=O)ccc(/C=C/c2ccc3cccc(OC)c3n2)c1[N+](=O)[O-]	10µM*	12	12%	4%	?
Cc1cc(F)ccc1Oc1cc(NN2CCCCC2)c([N+](=O)[O-])cc1[N+](=O)[O-]	8%	-25	-19%	.	.
COc1ccc(NC(=O)COC(=O)c2cccc(S(=O)(=O)N(C)C)c2)cc1	0%	-2	-14%	?	21%[46.1 µM]
O=C(Nc1cccc(-c2csc(Nc3ccc(Cl)cc3)n2)c1)c1cccc(C(F)(F)F)c1	3.2µM*	-33	?	.	.
Cc1ccc(C(=O)OCC(=O)NCc2ccccc2)cc1S(=O)(=O)N1CCCCC1	-5%	-20	-13%	.	.
CCCOc1ccc(C(=O)Nc2ccc3oc(-c4ccncc4)nc3c2)cc1	.	?	?	.	11%[46.1 µM]
SMILES	HCV inh	HCMV inh	FMDV inh	Marburg entry inh	LASV entry inh
CCOc1ccc(NC(=O)c2cnsn2)cc1	4%	73	-16%	8.9µM*	?
CC(C)n1cc(/C=N/Nc2ccc(C(=O)O)cc2)c2ccccc21	-3%	-39	3.5µM*	5%[46.1 µM]	-23%[46.1 µM]
Cc1nn(-c2ccccn2)c2nc(-c3cccs3)cc(C(=O)NCc3ccco3)c12	35µM*	-37	0%	-23%	0%
Cc1ccc(-n2ncc(C(=O)Nc3cc(Cl)ccc3C)c2C2CCNCC2)cc1C	-11%	-91*	-22%	.	.
CC(C(=O)N(C)C1CCS(=O)(=O)C1)N1C(=O)/C(=C/c2ccco2)SC1=S (centres undefined)	-21%	-93*	-12%	.	.
CCS(=O)(=O)c1nc(S(=O)(=O)c2ccc(C)cc2)c(NCCCOC)s1	.	-12	-2%	-7%[46.1 µM]	?
COC(=O)[C@]1(C#N)CC(=O)N([C@H](C)[C@H](O)c2ccccc2)[C@@H]1c1ccccc1	.	35	.	.	.
CN(CC(=O)NCc1ccc(F)cc1)S(=O)(=O)c1ccc(Br)s1	5%	-71*	0%	0%[46.1 µM]	-14%
CC(=O)Nc1ccc(Nc2nc3ccc(Cl)cc3n3cnnc23)cc1	.	-33	-13%	?	21%[46.1 µM]
CC(C)(C)c1ccc(C2CC2C(=O)N/N=C\c2ccc[nH]2)cc1 (centres undefined)	0.56µM*	-100*	-19%	?	?
Oc1c(CN2CCCCC2)cc(Br)c2cccnc12	?	-102*	?	0%	.
Cc1ccc(NC(=S)NCCC(c2ccccc2)c2ccccc2)c(C)c1	11µM*	-62*	10%	?	?
O=C(CCCn1c(=S)[nH]c2ccccc2c1=O)N1CCN(c2cccc(Cl)c2)CC1	-25%	?	-25%	-25%	-8%
O=C(NCCN1CCOCC1)c1ccc(Cl)c(S(=O)(=O)N2CCCCCC2)c1	2%	-40	0%	-20%	-21%
COc1ccc(CNN2CCCCC2C(=O)Nc2ccc(OC)c(OCC(C)C)c2)cc1OC (centres undefined)	-13%	0	-27%	.	.
COc1ccc2cc(-c3c(-c4ccncc4)nc(-c4ccc(S(C)(=O)=O)cc4C)n3C)ccc2c1	.	.	.	.	7.9µM*
COc1cccc(C(=O)C2CCCN(Cc3ccc(OC)c(Cn4cncn4)c3)C2)c1 (centres undefined)	?	0	-23%	?	-15%
CCOC(=O)C[C@@H](C#N)c1cn(C)c2ccccc12	.	.	.	-18%	.
CC(=O)NCc1ccc(C(=O)CCl)s1	?	-16	28µM*	4.5µM*	?
CCN(CC)C(=O)Cn1c(=O)n(Cc2ccc(C(=O)NCc3ccccc3Cl)cc2)c(=O)c2ccccc21	.	3	33%	?	-19%[46.1 µM]
COc1ccc(/C=C/c2cc[n+](C(=O)Cc3ccccc3)cc2)cc1	-25%	-108*	?	-28%[46.1 µM]	-28%
COc1cc2c(C(=O)N3CCN(c4ccccc4C)CC3)c(C)oc2cc1Br	11µM*	-37	?	-4%	-3%
O=C(CSc1ncc(-c2ccccc2)[nH]1)Nc1cccc(C(F)(F)F)c1	.	-34	19%	25%[46.1 µM]	10%[46.1 µM]
O=C(NCCn1cc(SCc2cccc(F)c2)c2ccccc21)c1cccc(C(F)(F)F)c1	.	-92*	?	?	0%[46.1 µM]

Compound activity (PubChem BioAssay)
